An excerpt weighted towards active compounds, which were near 11% of everything screened.
NPR1 antag = human Npr1 receptor antagonism | hit rate 1.6% among 76,000 | P16066 | Potency, µM (series often up to 46.3 µM), hits mostly inhibitors | HEK293 hNpr1 GloSensor cGMP, ANP-stimulated luminescence; calls by dose curve; further: nearly all actives have a fitted effect of over 60% in size
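Compound pre-incubated 30 min at room temperature on GloSensor-loaded HEK293 cells stably carrying hNpr1 and the pGS-40F cGMP biosensor. Stimulation uses hNppA at 0.1 nM final; luminescence is taken at baseline and 20 min post-agonist.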
NIH3T3 tox = cytotoxic compounds in NIH 3T3 cells; AID 1345082; Potency, µM (titrated, usually from 96.7 µM), usual class: inhibitors; NIH 3T3 viability, CellTiter-Glo ATP luminescence, 48-72 h; hit rate 4.3% among 94,000; further: nearly all actives have a fitted effect of over 55% in size
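Cytotoxicity was measured by CellTiter-Glo ATP luminescence after 48 or 72 h compound exposure at 37 °C. Mouse NIH 3T3 fibroblasts were seeded at 400 cells/well and dosed by 23 nL pin transfer.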
Luciferase inh = inhibitors of firefly (Photinus pyralis) luciferase. Potency, µM (doses to about 115 µM), most hits filed as inhibitors. purified P. pyralis luciferase, luminescence, biochemical. hit rate 2.5% among 76,000; further: nearly all actives have a fitted effect of over 65% in size
Target sequence (P08659 whole entry, looked up): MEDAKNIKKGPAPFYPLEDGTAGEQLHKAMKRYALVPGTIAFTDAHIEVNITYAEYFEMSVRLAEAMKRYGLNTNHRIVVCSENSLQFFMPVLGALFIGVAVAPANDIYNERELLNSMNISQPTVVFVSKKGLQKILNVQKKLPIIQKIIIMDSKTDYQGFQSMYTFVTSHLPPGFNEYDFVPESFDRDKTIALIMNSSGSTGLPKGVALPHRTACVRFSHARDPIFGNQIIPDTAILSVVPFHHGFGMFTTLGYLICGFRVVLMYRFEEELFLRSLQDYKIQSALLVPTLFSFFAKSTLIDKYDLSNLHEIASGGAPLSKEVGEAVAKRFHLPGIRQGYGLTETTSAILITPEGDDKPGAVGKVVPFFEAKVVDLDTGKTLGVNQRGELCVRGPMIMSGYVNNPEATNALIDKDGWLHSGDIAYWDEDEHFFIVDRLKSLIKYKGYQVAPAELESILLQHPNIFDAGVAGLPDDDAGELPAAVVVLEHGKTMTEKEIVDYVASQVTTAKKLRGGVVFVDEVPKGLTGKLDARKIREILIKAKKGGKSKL
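Cell-free enzyme assay, 10nM P. pyralis luciferase, luciferin and ATP each at 10uM. Inhibition profiled over a 6-point titration, read as luminescence.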
HEK cytotox = cytotoxic compounds in HEK 293 cells; Potency, µM (doses to about 115 µM), hits mostly inhibitors; HEK 293 viability, ATP luminescence (CellTiter-Glo), 48-72 h; hit rate 6.6% among 94,000; further: nearly all actives have a fitted effect of over 60% in size
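Read-out: CellTiter-Glo ATP luminescence. Cells: HEK 293, 250 cells/well. Exposure: 48 or 72 hr, 37 degree Celsius.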
Hits are given with their value; - = inactive; ? = inconclusive; . = not tested or not shown. Unless noted, the call rests on the fitted dose curve; in most records, active means well fitted curve in the direction sought with a large enough effect; inconclusive means small, poorly fitted or top-dose-only effect, or another doubt; inactive means no such curve, though single readings can be large; an effect the other way counts as inactive or inconclusive.

SMILES	NPR1 antag	NIH3T3 tox	Luciferase inh	HEK cytotox
C[C@@H](Nc1ccc(-c2nc(CCCc3ccccc3)no2)cn1)C(N)=O	-	-	-	-
CC(C)NC(=O)C1CCCCN1Cc1ccc(-c2ccsc2)cc1 (centres undefined)	.	?	.	50.1µM
Cn1cc(-c2ccccc2Oc2ccccc2)c2nc(CN3CCOCC3)cn2c1=O	-	89.1µM	-	-
CC(C)c1ccc(NC(=O)N[C@H]2CO[C@H]3[C@@H]2OC[C@H]3OC(=O)Nc2cccc(C(F)(F)F)c2)cc1	?	25.1µM	-	28.2µM
O=C(Nc1cccnc1)[C@@H]1C[C@@H](c2ccc(F)cc2)N(CCOc2ccccc2)C1	?	89.1µM	-	?
O=C(c1cc2n(n1)CC(c1ccc(Br)cc1)OC2)N1CCOCC1 (centres undefined)	-	39.8µM	-	28.2µM
COc1ccc(-c2nc3cc(C)ccc3cc2CN2CCCC(OC)C2)cc1 (centres undefined)	-	?	-	?
CCc1ccc(N2CC(c3noc(-c4ccc(OC)nc4OC)n3)CC2=O)cc1 (centres undefined)	-	?	-	45µM
c1ccc(-c2ccccc2Nc2cnc3ccc(N4CCOCC4)nn23)cc1	-	?	-	89µM
Cc1ccncc1-c1c(C)nn2c1N(C(=O)c1cccc(Cl)c1)CCC2	-	?	-	-
Cc1cc2c(-c3cccc(CO)c3)nc(-c3c(C)noc3C)cc2[nH]1	-	35µM	-	?
CC1=C[C@@H](CNCc2ccco2)[C@H](C(C)C)C[C@H]1Cc1nnc(-c2ccccc2F)o1	-	?	-	79µM
Cc1cc(C)c(CNC(=O)c2cc(-c3ccccc3)cc3c2OCCN3C(C)C)c(=O)[nH]1	-	22.4µM	-	31.6µM
COCc1ncc(C)n1C1CCCN(C(=O)c2ccoc2)C1 (centres undefined)	.	-	.	-
Cc1cccc(-c2noc([C@@H]3Cc4nc[nH]c4CN3C(=O)COCC(=O)O)n2)c1	-	-	56µM	-
COc1ccc(-c2ccnc3nc(Cc4cc(F)cc(F)c4)nn23)c(F)c1	-	?	-	39.8µM
c1coc(-c2ccnc3nc(-c4cccs4)nn23)c1	-	35.5µM	-	-
COc1ccc(C)cc1NC(=O)N1C[C@@H](F)C[C@H]1C(=O)N1CCCCC1	-	35.5µM	-	-
c1ccc(CN2CCNc3cc(-c4cccnc4)ncc3C2)cc1	-	-	-	?
O=C(NCC1CCN(c2cc(-c3ccc(F)cc3)[nH]n2)CC1)c1c[nH]c2ccccc12	-	32µM	?	?
COc1ccc(-c2nnc3ccc(NC(C)C)nn23)nc1	-	50µM	-	-
COc1ccccc1N1CCN(C[C@@H]2C=C(C)[C@H](Cc3nnc(-c4cncn4C)o3)C[C@H]2C(C)C)CC1	-	35.5µM	-	12.6µM
Cc1ccc(-c2cc(C(=O)NCC(F)(F)F)c3cnn(C)c3n2)c(C)c1	.	-	.	?
O=C(NCCC1=CCCCC1)c1cc2n(n1)CC(c1ccc3c(c1)OCO3)OC2 (centres undefined)	?	?	-	71µM
COc1cccc([S+](=O)([O-])N2CCc3nc(C4CC4)nc(-c4ccc(Cl)cc4)c3CC2)c1	-	-	-	-
SMILES	NPR1 antag	NIH3T3 tox	Luciferase inh	HEK cytotox
C[S+](=O)([O-])c1ccc(-c2nc(C(=O)NCc3ccc4c(c3)OCO4)n3ccccc23)cc1	-	-	-	-
O=C(CN1CCOCC1)N1CCC(N2C(=O)C3(CCCC3)C2c2ccccc2)CC1 (centres undefined)	-	-	-	-
COc1ccc2nc(C[C@@H]3C[C@@H](C(C)C)[C@H](CNC(=O)CCCC(=O)O)C=C3C)[nH]c2c1	-	-	-	-
COc1cccc(-c2cc(C(=O)NCc3cccc(Cl)c3)c3cnn(C)c3n2)c1	.	22µM	.	?
CC(Oc1cccc(Cl)c1)C(=O)N1CCN(c2cc(-c3cccs3)[nH]n2)CC1 (centres undefined)	?	?	-	35µM
COc1ccc(C(=O)N2CCCn3nc(C)c(-c4ccccc4-c4ccccc4)c32)cn1	-	?	-	?
O=C(c1ccc(C(F)(F)F)cc1)N1CCC(c2nn(-c3ccccn3)c(=O)[nH]2)CC1	.	-	.	-
O=C(N1CCOCC2(C1)CN([S+](=O)([O-])c1ccccc1)C2)C1(c2ccccc2)CC1	-	-	-	?
CC(C)CCCC1CN(C(=O)c2cn(C3CCC(N)CC3)nn2)CCO1 (centres undefined)	-	?	-	?
CC(C)c1ccc(S(=O)(=O)N2CC(c3nc(-c4ccncc4)no3)C2)cc1	?	-	-	?
COc1cccc(-c2ccc3c(n2)CN(Cc2ccc(F)cc2)C(=O)CO3)c1	?	?	-	89.1µM
O=C1NCc2ccccc2CC12CCN(Cc1ccc(-c3ccccc3)cc1)C2 (centres undefined)	.	35µM	.	35µM
Cc1ccc(C(=O)NCCn2cccc2-c2nc(-c3ccccc3)no2)cc1	-	-	0.891µM	-
COc1ccc(OC)c(CN2CCNc3cc(-c4ccnc(C)c4)ncc3C2)c1	-	?	?	100µM
Cc1nn(-c2ccccc2)c2c1C(C1CC1)N(CC1CN(C(=O)Nc3ccccc3)C1)C2=O (centres undefined)	.	-	.	?
Cc1ccc(-c2cc3c(=O)n(CCNC(=O)Cc4ccccc4Cl)ccn3n2)c(C)c1	-	-	2.51µM	-
O=C(Nc1ccc2c(N3CCCC3)ncnc2c1)c1ccc(Br)cc1	-	?	?	?
Cc1ccc(S(=O)(=O)Nc2ccc(C)n(CC(=O)NC(C)c3ccccc3)c2=O)cc1 (centres undefined)	-	-	-	-
C#CCNC(=O)c1ccc2nnc(C3CCOCC3)n2c1	.	-	.	-
COc1ccc(-c2ccc(C(=O)NCc3ccc(C(F)(F)F)cc3)cc2)nn1	.	-	.	-
COc1cccc(-c2ccc(C(=O)N3CCC(NC(=O)c4ccc(Cl)cc4)CC3)cc2)c1	.	-	.	-
OCc1ccc(CN2C[C@H](O)C[C@H]2c2nc(-c3ccc4c(c3)OCO4)no2)o1	-	-	18µM	-
Cc1nn(-c2ccccc2)c2c1C(C1CC1)N(C1CCN(Cc3ccc(Cl)nc3)CC1)C2=O (centres undefined)	.	-	.	-
COc1ccc(C)cc1-c1ccc(COc2ccc3c(cnn3CCC(=O)O)c2)cc1	-	-	-	?
COc1ccc(CN2CC3(COCC2=O)CN(c2ccccc2)C3)cc1F	-	?	-	?
SMILES	NPR1 antag	NIH3T3 tox	Luciferase inh	HEK cytotox
Cc1noc(C)c1CC(=O)NC1CCCc2c1[nH]c1ccccc21 (centres undefined)	-	39.8µM	-	?
Cc1ccc(NC(=O)CC2CCCN(c3cnn(CC4CC4)c(=O)c3)C2)cc1C (centres undefined)	-	39.8µM	-	?
COc1cccc(CN2C(=O)CCCCC2C(=O)NCCCN2CCc3ccccc3C2)c1 (centres undefined)	-	-	-	-
O=C(Cc1cccc(Cl)c1)NC1CCN(c2cc(-c3ccccc3)[nH]n2)CC1	-	31.6µM	-	?
O=C(Cc1c[nH]c2ncc(-c3ccncc3)cc12)N1CCOCC1	-	?	-	-
O=C(c1ccccc1)N1CCCN(c2cc(-c3ccc(Cl)cc3)[nH]n2)CC1	-	?	-	?
CN1CCC(N2C[C@@H]3C[C@H]2C(=O)N(Cc2ccc(OC(F)(F)F)cc2)c2ccccc2O3)CC1	-	40µM	-	?
Cn1cc(CN2CCNc3cc(Nc4cccnc4)ncc3C2)cn1	-	?	-	?
